Compounds with a hit are over-represented: about 19% of the library has one in this group of screens.
HT1080 IDH1KD tx: HT-1080 IDH1 knockdown cell toxicity (counter line); Potency, µM (doses to about 46.1 µM), for inactives: top-dose activity, negative = toxicity, actives largely listed as cytotoxic; actives 2% (n = 360,000); HT-1080 IDH1 knockdown viability, ATP luminescence, 48 h;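 note: potency is the fitted concentration of half-maximal effect; 0% = DMSO wells and -100% = cell-free medium wells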
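Using the IDH1-knockdown HT-1080 line run in the same batch and compound series as the NT line, viability after 48 h at 37 °C was determined by CellTiter-Glo luminescence and expressed as % activity.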
IL-1B inflam inh: blocks inflammasome-driven IL-1 beta release. THP-1 LPS/ATP IL-1B secretion, AlphaLISA, 16 h; active compounds read low. activity change, % at 57.5 µM. actives 4.7% (n = 360,000); in the data active = activity change below about -50%; inconclusive = mostly about -30% to -49%
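Secreted IL-1B measured by AlphaLISA bead assay after 16 h compound exposure of THP-1 cells; compounds (final up to 57.5 uM) added 1 h before LPS (250 ng/mL) and ATP (1.25 mM) stimulation; lower signal means less secretion.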
HT1080-NT tox: kills 2HG-producing HT-1080-NT fibrosarcoma cells. HT-1080-NT fibrosarcoma viability, CellTiter-Glo ATP luminescence, 48 h. Potency, µM (series often up to 46.1 µM), for the others: at the top dose activity, negative = less viability, actives largely listed as cytotoxic. actives 1.6% (n = 360,000);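 note: NT is the 2HG producing partner of a matched IDH1 knockdown line; potency is the fitted concentration of half-maximal effect; 0% = DMSO-treated cells and -100% = media-only wells without cells; nearly all actives have a fitted effect of over 55% in size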
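HT-1080-NT fibrosarcoma cells (2HG-overproducing), 750 cells/well in RPMI with 5% FBS, dosed after 2 h and incubated 48 h at 37C. CellTiter-Glo luminescence normalized to DMSO and no-cell wells; concentration-response curves fitted and classed.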
TDP1 cell noCPT: qHTS for Inhibitors of human tyrosyl-DNA phosphodiesterase 1 (TDP1): qHTS in cells in absence of CPT; DT40 Tdp1-/- hTDP1 cells, no CPT, ATP luminescence, 48 h; Potency, µM (top dose mostly 46.2 µM), for inactives: at the top dose activity change, negative = growth inhibition, most hits filed as inhibitors; actives 15% (n = 420,000); AID 686978, 2013; note: potency is the fitted concentration of half-maximal effect; nearly all actives have a fitted effect of over 55% in size
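Growth of hTDP1-complemented DT40 Tdp1-knockout cells is measured by ATP luminescence after at least 48 hr compound exposure at 37 °C, with DMSO substituting for the 20 nM CPT used in the parallel screen.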
TDP1 cell CPT: DT40-hTDP1 cell growth loss with CPT. chicken DT40 Tdp1-/-;hTDP1 cells + 20 nM CPT, ATP luminescence, 48 h. Potency, µM (doses to about 46.2 µM), without a hit: at the top dose activity change, negative = growth inhibition, usual class: inhibitors. actives 12% (n = 420,000); note: potency is the fitted concentration of half-maximal effect; nearly all actives have a fitted effect of over 55% in size
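Chicken DT40 Tdp1-/- cells stably complemented with human TDP1 were seeded at 400 cells/well in medium containing 20 nM camptothecin, exposed to pin-transferred compounds, and grown at 37 °C for at least 48 hr. Viability was read as ATP luminescence.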
uPA generation: inhibitors of cell surface uPA generation; cell surface uPA generation assay, qHTS; Potency, µM (highest dose often 38.3 µM), for the others: top-dose activity change, negative = inhibition, usual class: inhibitors; actives 0.31% (n = 330,000); AID 540303; active = well fitted inhibition curve with a large enough effect; inconclusive = small, poorly fitted or top-dose-only effect; inactive = no such curve, though single readings can be large or run the other way; tested in mouse RAW 264.7 cells; note: potency is the fitted concentration of half-maximal effect; nearly all actives have a fitted effect of over 55% in size
An asterisk follows results filed as active; u = inconclusive; x = no result shown; [ ] = remark or other dose. Unless noted, calls come from the whole dose curve; as a rule, active = well fitted curve in the direction sought with a large enough effect; inconclusive = small, poorly fitted or top-dose-only effect, or another doubt; inactive = no such curve, though single readings can be large; an effect the other way counts as inactive or inconclusive. Unless noted, % is set by controls: 0 for no effect and ±100 for the full control effect.

SMILES | HT1080 IDH1KD tx | IL-1B inflam inh | HT1080-NT tox | TDP1 cell noCPT | TDP1 cell CPT | uPA generation
CSc1ccccc1C(=O)NCC1Cc2cccc(-c3ncccc3C)c2O1 (stereo not drawn) | x | x | x | -23% | -8% | x
Cc1nc(N2CCc3ccccc3C2)[nH]c(=O)c1Cc1ccccc1 | 3% | -1 | 4% | -11% | -2% | 0%
CCOc1ccc(OCC)c(NC(=O)c2nnn(CC(=O)Nc3cc(Cl)ccc3OC)c2N)c1 | x | x | x | -19% | -15% | x
Cc1oc(-c2ccccc2)cc1C(=O)Nc1cccc2ccccc12 | -1% | -66* | -15% | -18% | -26% | -6%
Clc1cccc(CNc2ccn3nc(-c4ccccc4)cc3n2)c1 | -27% | -6 | u | 21µM* | 23µM* | x
COc1cc(NC(=O)CN2C(=O)C(c3ccccc3)=NC23CCCCCC3)cc(OC)c1 | -10% | u | -3% | -37% | -23% | 2%
CCc1ccccc1N1CC(c2nnc(NC(=O)c3ccco3)s2)CC1=O (stereo not drawn) | x | x | x | -30% | -13% | x
CCS(=O)(=O)Nc1ccc(C(=O)c2ccccc2)cc1 | -5% | -52* | -3% | -17% | -11% | -3%
O=C(OCc1cn([C@@H]2CN(Cc3cccs3)[C@@H](c3ccc(Cl)cc3)C[C@H]2O)nn1)c1ccccc1 | 8% | -20 | 3% | u | u | x
Cc1cccc(C)c1NC(=O)C1CCCN1C(=O)NCc1ccccc1 (stereo not drawn) | 7% | 15 | 12% | 0% | 7% | 2%
Cc1cnc(CN(C)C(=O)CC2C(=O)NCCN2CCCc2ccccc2)[nH]1 (stereo not drawn) | 3% | -3 | 0% | -3% | -1% | 1%
CC(C)(C)OC(=O)N1CCC(c2c(C(=O)NCc3ccc4c(c3)OCO4)cnn2-c2ccc(F)cc2F)CC1 | x | x | x | -81% | u | x
COC(=O)c1scc(-c2ccc(C)cc2)c1S(=O)(=O)Nc1cc(C)c(Cl)cc1OC | x | x | x | 23µM* | 4.6µM* | x
O=c1[nH]c(/C=C/c2ccccn2)nc2ccccc12 | -5% | -81* | -10% | u | u | u
Brc1ccc2c(c1)OCCOCCOCCOCCOCCO2 | 3% | -1 | 1% | u | -22% | 0%
Cc1ccc(OCC(=O)N2N=C(c3ccc(Cl)cc3)CC2c2ccco2)c([N+](=O)[O-])n1 (stereo not drawn) | -26% | -54* | -27% | u | u | -3%
Cc1noc(C)c1-c1cncnc1NCCN1CCOCC1 | x | x | x | 7% | 4% | x
CCCN(CCC)CCCNC(=O)c1cc2c(=O)n(CC)c3ccccc3c2s1 | -3% | -63* | -14% | u | u | -13%
COC(=O)c1cccc(-c2ccc(C(c3c(C)[nH][nH]c3=O)c3c(C)[nH][nH]c3=O)o2)c1 | u | -19 | u | 23µM* | 7.3µM* | -5%
CCCCNc1c(-c2ccc(-c3ccc(C(C)=O)cc3)c(OC)c2)nc2cc(C)ccn12 | u | -51* | u | 10µM* | 18µM* | u
Cc1cnc(NC(=O)Nc2ccccc2)c(C)n1 | 23% | -2 | 23% | 12% | 0% | -1%
Cc1ccccc1CN1C(=O)c2ccccc2S(=O)c2ccc(C(=O)NC3CCC(C)CC3)cc21 (stereo not drawn) | x | x | x | -29% | u | x
CC1CCCCN1C(=O)CSc1nc(C2CC2)nc2ccccc12 (stereo not drawn) | u | -77* | -28% | u | u | -5%
Cc1ccc(C(=O)Sc2cccccc2=O)cc1 | 1.6µM* | -97* | u | 0.52µM* | 0.73µM* | 14%
COc1ccccc1CNS(=O)(=O)c1cc(C(=O)N(C)Cc2cccnc2)c(Cl)cc1Cl | -10% | 12 | 1% | u | u | -5%

Assay outcomes: PubChem, National Center for Advancing Translational Sciences (NCATS)
